Assay outcomes deposited in PubChem by ICCB-Longwood Screening Facility, Harvard Medical School.
Sa growth inh = S. aureus growth inhibition | S. aureus RN4220 growth, OD600, 20 h, 42 °C; active compounds read low | relative growth, % (no concentration beside the values) | hit rate 0.53% among 170,000;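 active = relative growth at most 50% at the other temperature and 20+ points below 30 °C, or under 10% at both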
S aureus helic = S. aureus DNA helicase inhibition; purified S. aureus helicase, fluorescence unwinding assay; inhibition, % (no concentration beside the values); hit rate 0.05% among 120,000; AID 485395; in the data active = inhibition above about 25%, passing the limit was not always enough
Of the large screens only hits and unclear results are named; the others gave an inactive call. Only a selection was taken, and hits are over-represented in it overall.

Cc1[nH]nc(-c2ccc(O)cc2O)c1Oc1ccc(C(C)C)cc1	Sa growth inh 29
Nn1c(CCC2CCCCC2)n[nH]c1=S	none
O=C(O)/C=C/C(=O)NCC1CC1	none (no result: S aureus helic)
O=C(c1c(Cl)nc2sccn12)N1CCOCC1	none
COc1cc(CN2CCOCC2)ccc1O	none
COc1ccc(CNC(=O)/C=C/c2c(C)nn(C3CCS(=O)(=O)C3)c2Cl)cc1OC (stereo not given)	none
N#Cc1c(Cl)cccc1-n1ccnc1	none
S=C(Nc1ccc(Cl)cc1Cl)NC(Cn1ccnc1)c1ccccc1 (stereo not given)	none (no result: S aureus helic)
COc1ccc(C(=O)N2CCc3cc(OC)c(OC)cc3C2C)cc1 (stereo not given)	none (no result: S aureus helic)
COc1ccc(OCCOC(=O)c2ccc(SC)cc2OC)cc1	none
O=C(Oc1cccc2cccnc12)c1cc(C(F)(F)F)cc(C(F)(F)F)c1	Sa growth inh 1.3 (no result: S aureus helic)
COc1nncc(-c2cnnc(SC)n2)n1	Sa growth inh 0.1
Cc1ccc(Cl)cc1N1CCN(C(=O)Cn2nc(C)c3sc4ccccc4c3c2=O)CC1	none (no result: S aureus helic)
Cc1oc2c(c1C(=O)NCc1ccccn1)C(=O)c1ccccc1C2=O	Sa growth inh 0.6
Cc1nc(-c2ccccn2)nc(SCc2ccccc2)c1Cl	Sa growth inh 19 (no result: S aureus helic)
O=C(CSc1nnc2n1CCCCC2)Nc1ccnn1C1CCCC1	none
Cc1oc2c(c1C(=O)O)C(=O)c1ccccc1C2=O	none
C=CCn1c(NC(=O)/C=C/c2ccccc2)c(C#N)c2nc3ccccc3nc21	none
CN(C)CP(=O)(O)CCc1ccccc1	none
N#Cc1nccnc1S(=O)(=O)c1cccs1	Sa growth inh -0.7 (no result: S aureus helic)
O=C(Oc1cccc2cccnc12)C1CCCCC1	none
CCCn1cnc2cc(NCc3ccc(Cl)cc3Cl)ccc21	Sa growth inh 0.5
N#CC(C#N)=CNc1ccncc1	none
CCOC(=O)c1c(-c2ccc(C)o2)csc1NC(=S)NC(=O)N(C)C	Sa growth inh -0.6
CCNC(=O)c1ccc(-n2c(C)ccc2C)cc1	S aureus helic 29
O=S(=O)(c1cccc2ccccc12)N1CCCCC1	none
CC(C)(C)CC(C)(C)c1ccc(OCCOCC[N+](C)(C)Cc2ccccc2)cc1	Sa growth inh -0.3 (no result: S aureus helic)
CC[n+]1c(C)sc2cc(SC)c(OC)cc21	Sa growth inh 1.8
CC[C@H]1OC(=O)[C@H](C)[C@@H](O[C@H]2C[C@@](C)(OC)[C@@H](O)[C@H](C)O2)[C@H](C)[C@@H](O[C@@H]2O[C@H](C)C[C@H](N(C)C)[C@H]2O)[C@](C)(O)C[C@@H](C)CN(C)[C@H](C)[C@@H](O)[C@]1(C)O	Sa growth inh -0.9 (no result: S aureus helic)
Cc1nn(C)c(C)c1Sc1ccc(Br)cc1	none
CCC(=O)NC(c1ccco1)c1cc(Cl)c2cccnc2c1O (stereo not given)	none
O=C(NCc1ccccc1Cl)c1ccc(Cn2cc(Cl)cn2)cc1	Sa growth inh 2.9
Cc1ccc(NC(=O)CC2SC(=Nc3ccc(C)cc3C)N(CCN3CCOCC3)C2=O)cc1 (stereo not given)	none
O=S(=O)(Nc1cc(Sc2ncn[nH]2)c(O)c2ccccc12)c1cccs1	none
Cc1nc(-c2ccccc2)sc1C(=O)NCc1ccco1	none
NC(=O)N/N=C/c1ccc(-c2ccc(Cl)cc2)o1	none
CCNc1nc(SCc2ccc(Cl)cc2)nc2sc3c(c12)CCN(C)C3	Sa growth inh 10.0 (no result: S aureus helic)
CC[N+](C)(CC)Cc1ccccc1	none
O=C1/C(=C/c2cccnc2)CCCC/C1=C\c1cccnc1	none (no result: Sa growth inh)
Cc1cc(C(=O)NN)c(C)n1-c1ccccc1	none
O=C(NC1CCCCC1)c1sc(=S)n2c1[nH]c(=O)c1ccccc12	Sa growth inh -0.2
CS(=O)(=O)c1sc(Br)c2c1C(=O)CCC2	none (no result: S aureus helic)
O=S(=O)(Nc1ccc(O)c2ccccc12)c1ccccc1	Sa growth inh 5.0
O=C1CN(NC(=O)NC2CCCCC2)C(=O)N1	none
CCN1C(=O)/C(=c2\sc3nc(-c4ccccc4OC)nn3c2=O)c2cc(Br)ccc21	none
Cc1ccc(OC(=O)c2cc(-c3ccc4c(c3)OCCO4)on2)cc1C	Sa growth inh 2.2 (no result: S aureus helic)
Nc1nc(N2CCCCC2)ncc1F	none
CC1(C)Cc2nc3sc4c(N5CCNCC5)ncnc4c3cc2CS1	none
O=C(O)/C=C/C(=O)Nc1ccnn1-c1ccccc1	none (no result: S aureus helic)
Cc1cc2ccccn2c1C(=O)Nc1ccccc1	none
CC(C)CN(CC(C)C)Cn1nc(-c2ccc3c(c2)OCO3)oc1=S	none
COc1cccc(-c2nnc(SCC(=O)N3CCCC(C)C3)o2)c1 (stereo not given)	none
CC[n+]1c(C)sc2ccccc21	none
COc1ccc(C(CC(=O)NCc2ccccn2)N2Cc3ccccc3C2=O)cc1OC (stereo not given)	none
O=C1NC(=NC2CCCC2)S/C1=C\c1ccc(-c2ccc(F)cc2)o1	none
Cc1ccc(Cn2c(C(C)O)nc3ccccc32)cc1 (stereo not given)	none (no result: Sa growth inh)
Cc1cccc(COn2c(=O)c[n+]([O-])c3ccccc32)c1	none
C/C(=N\OC(=O)c1ccccc1)c1cc(-c2ccccc2)no1	none
O=C(O)Cc1nc2ccccc2s1	Sa growth inh -0.3
O=S1(=O)C=C(Sc2nnnn2-c2ccccc2)c2ccccc21	Sa growth inh -1.7
O=C1CCC(C(=O)Nc2nc(SCc3ccc(Cl)cc3)n[nH]2)=NN1	none
CC(C)(C)C(N)=O	none
COc1cccc2c1CCN(Cc1cccc(C)c1)C2=O	Sa growth inh 5.1
COc1ccc2c(c1)[nH]c1c(=O)n(CCCN3CCN(C4CCCCC4)CC3)cnc12	none
Cc1oc2c(c1C(=O)N1CCc3ccccc3C1)C(=O)c1ccccc1C2=O	Sa growth inh 6.5
CC(C)(O/N=C(\C(=O)N[C@@H]1C(=O)N2C(C(=O)[O-])=C(C[n+]3ccccc3)CS[C@H]12)c1csc(N)n1)C(=O)O	none (no result: S aureus helic)
Cc1c(-c2ccccc2)cc2ccccn12	Sa growth inh 4.3
CC[n+]1c(/C=C/Nc2ccccc2)sc2ccccc21	none
Cc1cc(O)c(Cc2cc(Cl)c3cccnc3c2O)c(=O)o1	Sa growth inh 4.0
COc1ccc(/C=C(\C#N)c2ccc(OC)cc2)cc1	none (no result: S aureus helic)
Cc1ccc(-n2c(=O)oc3ccc(Cl)cc3c2=O)cc1	none
Cc1cccc(-c2nc(CS(=O)CC(=O)NC3CCCCCC3)c(C)o2)c1 (stereo not given)	none
Nc1nc(=S)nc(Cc2ccc3c(c2)CCC3)[nH]1	Sa growth inh 45
Cc1nc2ccc(C(F)(F)F)cc2[nH]1	none (no result: Sa growth inh)
CCn1cc(C(=O)O)c(=O)c2cc3c(cc21)OCO3	none (no result: S aureus helic)
NS(=O)(=O)c1ccc(NC(=O)CN2CCCC2c2ccc3c(c2)OCCO3)cc1 (stereo not given)	none
CCCSc1nnc2c(n1)OC(C)=Nc1ccc(Br)cc1-2	none
CCCc1nc(-c2ccccn2)[nH]c(=O)c1Cc1c(F)cccc1Cl	none
Oc1ccccc1C1CC(c2cccc(Br)c2)=NC(c2ccc(Br)cc2)N1 (stereo not given)	none
CC[C@@H]1OC(=O)C[C@H](O)[C@@H](C)[C@@H](O[C@@H]2O[C@H](C)[C@@H](O[C@H]3C[C@@](C)(O)[C@@H](O)[C@H](C)O3)[C@H](N(C)C)[C@H]2O)[C@@H](C=O)C[C@@H](C)C(=O)/C=C/C(C)=C\[C@@H]1CO[C@H]1O[C@@H](C)[C@H](O)[C@H](OC)[C@@H]1OC	Sa growth inh -1.0 (no result: S aureus helic)
CCc1c(C)sc2c1CCN(Cc1cccc(F)c1)C2c1ccccc1 (stereo not given)	Sa growth inh -1.3 (no result: S aureus helic)
